Screening results as filed in PubChem BioAssay.
Compounds with a hit are over-represented: about 20% of the library has one in this group of screens.
Pf growth 48h = Primary qHTS for delayed death inhibitors of the malarial parasite plastid, 48 hour incubation; P. falciparum luciferase growth in erythrocytes, 48 h; Potency, µM (series often up to 28.7 µM), for the others: at the top dose activity change, negative = inhibition, hits mostly inhibitors; actives 5.9% (n = 310,000); AID 504832, 2011; note: potency is the fitted concentration of half-maximal effect; % is set by controls: 0 for no effect and ±100 for the full control effect
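Parasite viability was followed by luminescence of a genomically integrated firefly luciferase. Cultures held 0.1% parasitemia at 2% hematocrit (final), incubated under 5% CO2 at 37 C.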
HCMV antiviral = qHTS Assay for inhibitors of the human cytomegalovirus (HCMV). HFF cells, HCMV-luciferase reporter, 72 h; stronger effect = lower value. activity change, negative = inhibition, % at 57.5 µM. actives 4.5% (n = 410,000). AID 1259415, 2018; in the data active = activity change below about -60%; inconclusive = no clear call, values can overlap the other calls; inactive = above about -39%; note: % is set by controls: 0 for no effect and ±100 for the full control effect
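Inhibition of viral replication was scored as loss of reporter luminescence in HFFs infected with HCMV-luciferase (MOI 1 PFU/cell) for 72 h; compounds tested at 2 doses, normalized to buffer and Salinomycin controls.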
CHX counter = Cycloheximide Counterscreen for Small Molecule Inhibitors of Shiga Toxin. max response, %. cell reporter, cycloheximide protein synthesis inhibition counterscreen. actives 12% (n = 300,000); in the data active = max response mostly above about 13%, no sharp cut-off; inactive = mostly below about 14%; note: read at 38.3 µM for the half of the compounds with a filed dose; 0% is about no effect
Shiga inhibitor = A qHTS for Small Molecule Inhibitors of Shiga Toxin; Vero cells, Shiga toxin protein synthesis inhibition reporter; inhibition, % at 38.7 µM; actives 9.2% (n = 290,000); in the data active = inhibition mostly above about 28%, no sharp cut-off; inactive = mostly below about 43%; note: 0% is about no effect
Pf growth 96h = Primary qHTS for delayed death inhibitors of the malarial parasite plastid, 96 hour incubation | P. falciparum luciferase reporter growth, 96 h | Potency, µM (top dose mostly 28.7 µM), inactives show top-dose activity change, negative = inhibition, usual class: inhibitors | actives 6.9% (n = 320,000) | AID 504834, 2011; note: potency is the fitted concentration of half-maximal effect; % is set by controls: 0 for no effect and ±100 for the full control effect
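Two parasite generations (96 h, 37 C, 5% CO2) of compound exposure in infected erythrocytes (0.05% parasitemia, 2% hematocrit). Luciferase-reporter P. falciparum; decreased luminescence indicates inhibited growth, aimed at apicoplast-acting delayed death.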
* marks the source's active call; other numbers are inactive results; ? = inconclusive; · = no result shown; ! = a repeat was not active; [ ] = dose if it differs, or a comment. Unless noted, calls come from the whole dose curve; as a rule, active = well fitted inhibition curve with a large enough effect; inconclusive = small, poorly fitted or top-dose-only effect, or another doubt; inactive = no such curve, though single readings can be large or run the other way.

SMILES	Pf growth 48h	HCMV antiviral	CHX counter	Shiga inhibitor	Pf growth 96h
Cc1ccc(-c2cc(NC(=O)CCl)n(-c3ccccc3)n2)cc1	10%	-97*	53*	62	4%[5.75 µM]
CCC(=O)c1ccc(OCC(=O)OCC(=O)c2cc(C)n(C)c2C)cc1	?	?	-3	-8	13µM*
Cc1ccn(-c2ccc([N+](=O)[O-])cc2)n1	29%	-88*	12*	42*	?
CCN(CC)CCC(=O)Nc1ccc2c(c1)N(C(=O)CN(CC)CC)c1ccccc1CC2	10µM*	-10	1	42	?
Cc1sc(NC(=O)c2ccco2)nc1-c1ccccc1	28%	45	44*	103*	157%
CC(C)(C)C(=O)N1CCN(c2nc3ccc(Cl)cc3s2)CC1	-5%[0.00184 µM]	·	19*	80*	66%
O=C(Nc1cccc(S(=O)(=O)N2CCCC2)c1)c1cccc(OC(F)F)c1	?	?	·	·	9.3µM*
Cc1ccc2nc3c(cc(C#N)c(=O)n3-c3nnc(SCc4ccc(F)cc4)s3)c(=O)n2c1	·	4	·	·	·
COc1cccc(-c2cc3nc4c(c(NCC(C)(C)CN(C)C)n3n2)CCCC4)c1	5%	-69*	-2	-10	0%
Cc1ccc(NC(=O)COC(=O)[C@@H]2CC(O)CN2S(=O)(=O)c2ccc3c(c2)OCCO3)cc1 (some centres undefined)	·	-14	·	·	·
COc1ccc(NS(=O)(=O)c2ccc(C)c(NC(=O)c3ccc(C)c(S(=O)(=O)N4CCOCC4)c3)c2)cc1	?	-32	-2	-9	15µM*
O=C1Nc2ccccc2C12Nc1ccccc1-c1nc3ccccc3n12 (centres undefined)	0.74µM*	0	4	4	·
CCC(=O)NC(=S)Nc1ccc(NC(=O)c2ccc(Br)o2)cc1	?	-103*	16	112*	0%
CC(C)(C)c1ccc(C(=O)N/C(=C\c2cccs2)C(=O)NCc2ccco2)cc1	?	-11	33*	55	8.3µM*
COc1ccccc1CNC(=O)COC(=O)CNS(=O)(=O)c1ccc(C)cc1	0%	19	14	-11	?
Cc1ccc2c(c1)c1c(n2CC(O)CN2CCCCCC2)CCCC1 (centres undefined)	8.3µM*	-77*	-2	-2	20%
O=C(CCN1C(=O)/C(=C/c2ccccc2)SC1=S)NCCc1ccc(O)cc1	-2%	·	-8	-6	12µM*
COc1cc(C(=O)N2CCCN(c3nc4cc(C)ccc4cc3C#N)CC2)cc(OC)c1OC	8.3µM*	28	10	-8	·
Brc1ccc(-c2ccc(/C=N/Nc3nc4ccccc4[nH]3)o2)cc1	0.41µM*	95	49*	78*	13µM*
CCCS(=O)(=O)c1c(S(=O)(=O)CCC)c2cc(C(C)(C)C)ccn2c1C(=O)c1ccc(C)cc1	·	-4	·	·	·
CCCCCCCNC(=O)C1(CC2CC(c3cccc(Br)c3)=NO2)CCN(C(=O)CCCCCBr)CC1 (centres undefined)	13µM*	74	·	·	?
Cc1ccc(NCC(=O)N/N=C/c2ccncc2)cc1	33%	-2	7	7	?
COCCN(Cc1ccco1)C(=O)C1CCCN(c2ncnc3c2nc2n3CCCCC2)C1 (centres undefined)	?	-18	-1	11	4.1µM*
O=C(c1cccc(-n2cccc2)c1)N1CCN(S(=O)(=O)c2ccccc2Br)CC1	?	-16	·	·	?
Cc1ccc([C@H]2C[C@]34CN(Cc5ccccc5)S(=O)(=O)[C@H]3C[C@H]2O4)cc1	·	-88*	·	·	·
SMILES	Pf growth 48h	HCMV antiviral	CHX counter	Shiga inhibitor	Pf growth 96h
Cc1ccc(S(=O)(=O)N/N=C/c2ccc(OCC(=O)N3CCOCC3)cc2)cc1	-18%	-40	-5	-3	-23%
O=C(NCCC1CCCCN1S(=O)(=O)c1cccs1)C(=O)NCc1ccccc1 (centres undefined)	?	-32	·	·	?
COc1ccc(CN2CCNC(=O)C2CC(=O)NC2CCCC2)cc1OC (centres undefined)	-15%	-12	-1	-3	?
COC(=O)C(C(=O)OC)C(C[N+](=O)[O-])c1ccc(O)c(OC)c1 (centres undefined)	-39%	-16	-7	-7	?
CC(C)CC(C(=O)OCC(=O)c1c(N)n(C)c(=O)n(C)c1=O)N1C(=O)c2ccccc2C1=O (centres undefined)	-14%	20	-1	-8	-29%
O=C(N/N=C/c1ccccc1O)c1ccc2c(c1)OCO2	-6%	-92*	50*	96*	104%
Cc1cccc(C)c1NC(=O)COC(=O)/C=C/c1ccc(S(=O)(=O)N2CCOCC2)cc1	·	-2	·	·	·
OCCN(/C=N/c1nc(-c2ccc(Br)cc2)cs1)CCO	112%	106	30*	64*	·
COc1cc(NC(=O)c2ccc([N+](=O)[O-])cc2)c(OC)cc1NC(=O)CC(C)C	13%	14	-3	-6	?
CCOc1ccc(C(=O)Nc2ccc3oc(-c4ccc(C)cc4C)nc3c2)cc1Br	·	9	·	·	·
Cc1ccnc(NC(=O)CS(=O)(=O)c2ccccc2)c1	42%	15	13	89*	13%
CCOC(=O)[C@H]1[C@H]2COc3cc(OC)ccc3[C@@H]2N2C(=O)CN(Cc3ccccc3)C(=O)[C@@]12C	?	-40	·	·	?
CCCC12C(=O)C(C)(C(c3ccccc3)=C1c1ccccc1)C1C(=O)N(c3ccc(C)cc3)C(=O)C12 (centres undefined)	2.6µM*	-87*	-1	17	3.3µM*
COc1cc(C)ccc1OCCn1c(-c2ccc(Cl)cc2)nc2ccccc2c1=O	·	-10	·	·	·
Cc1cccc(N2CCN(C(=O)CNC(=O)C3CCCCC3)CC2)c1C	?	-39	·	·	-28%
CSCC(=O)N1CCc2ccc(NC(=O)c3ccccc3Cl)cc2C1	-8%	61	28*	·	?
Cc1cc(C)c2sc(NC(=O)c3ccc(N4C(=O)CCC4=O)cc3)nc2c1	-22%	-26	10	34	-3%
COc1cc2c(cc1OC)C(COc1ccc(F)cc1)N(C(=O)c1ccco1)CC2 (centres undefined)	12µM*	-11	13	17	?
Cc1cc(/C=C2\C(=O)NC(=S)N(C)C2=O)c(C)n1C1CCCCC1	1%	-25	13*	21	-17%
Brc1ccc(-c2csc(/N=C/N3CCOCC3)n2)cc1	75%	5	36*	49	66%
C(=N\Nc1nc(Nc2ccccc2)nc(N2CCCCC2)n1)/c1ccco1	?	-33	28*	32*	?
O=C(CCSCCc1ccccn1)Nc1ccccn1	?	1	1	15	29%
CN(Cc1ccccc1)C(=O)CSc1nc2ccccc2n1Cc1ccccc1F	·	-21	·	·	·
CC(=O)Nc1sc(NC(=O)c2ccccc2)nc1-c1cccs1	-3%	26	21	14	-28%
CCOc1ccc(Nc2nc(N)nc(CN3CCN(c4ccccc4F)CC3)n2)cc1	?	?	-1	-4	6%
CCC(C)NS(=O)(=O)c1ccc(NC(=O)CNCc2cccs2)cc1 (centres undefined)	·	1	·	·	·
O=C(COc1cccc2c1CCN(Cc1ccc(Cl)cc1)C2=O)N1CCOCC1	?	?	-1	-14	?
COc1ccc(CN(C)Cc2c(O)ccc3ccccc23)cc1	?	18	9	3	26%
CC1CCN(C(=O)CN(c2cccc(F)c2)S(C)(=O)=O)CC1	0%	-28	-1	26	14%
